TRPV1 ag = activates the human vanilloid receptor TRPV1. hit rate 0.19% among 320,000. Q8NER1. activation, % at 8.33 µM. TRPV1-expressing cells, Fluo-8 calcium influx, agonist mode; in the data active = activation above about 80%; inconclusive = between about 30% and that limit
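TRPV1-expressing cells were cultured overnight at 35.5C and loaded with Fluo-8 calcium dye for 40 to 90 min at room temperature. After a 10 s baseline, compound was added and calcium influx was read kinetically for 3 min (ex 480/em 520 nm).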
gsp ag = gsp mutant agonism; hit rate 0.13% among 340,000; Potency, µM (titrated, usually from 76.9 µM), most hits filed as activators; gsp mutant cells, cAMP HTRF, 30 min; active = well fitted activation curve with a large enough effect; inconclusive = small, poorly fitted or top-dose-only effect, or another doubt; inactive = no such curve, though single readings can be large or run the other way; cell line not stated here;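 note: phosphodiesterase inhibitor Ro 20-1724 added with compounds to block cAMP breakdown; nearly all actives have a fitted effect of over 60% in size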
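Cells stably selected in G418 were plated at 2000/well, grown 16-24 hr, then given compounds in DMSO with the PDE inhibitor […] (300 uM solution added) for 30 min at 37C; cAMP was read by HTRF.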
gsp antagonist = antagonists of gsp mutant (McCune-Albright syndrome) | gsp-mutant cells, cAMP HTRF, 30 min | hit rate 0.4% among 340,000 | AID 624288 | Potency, µM (titrated, usually from 76.9 µM), actives largely listed as inhibitors; calls by dose curve; cell line not stated here;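 note: intracellular cAMP measured with PDE inhibitor Ro 20-1724 present during compound exposure; nearly all actives have a fitted effect of over 65% in size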
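HTRF cAMP read-out (cAMP-d2 plus anti-cAMP antibody-K in lysis buffer, 30 min RT). Before lysis, cells are exposed to compounds with […] for 30 min at 37C in DPBS containing Ca/Mg, BSA and Tween 20.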
RXFP1 ag = activates the human relaxin receptor RXFP1 | hit rate 0.3% among 370,000 | Potency, µM (top dose mostly 57.5 µM), actives largely listed as activators | AID 2676 | HEK293T-RXFP1 cAMP TR-FRET, 30 min; response scale: percent of porcine relaxin response, buffer zero; active = well fitted activation curve with a large enough effect; inconclusive = small, poorly fitted or top-dose-only effect; note: nearly all actives have a fitted effect of over 60% in size
Target sequence (Q9HBX9 whole entry, looked up): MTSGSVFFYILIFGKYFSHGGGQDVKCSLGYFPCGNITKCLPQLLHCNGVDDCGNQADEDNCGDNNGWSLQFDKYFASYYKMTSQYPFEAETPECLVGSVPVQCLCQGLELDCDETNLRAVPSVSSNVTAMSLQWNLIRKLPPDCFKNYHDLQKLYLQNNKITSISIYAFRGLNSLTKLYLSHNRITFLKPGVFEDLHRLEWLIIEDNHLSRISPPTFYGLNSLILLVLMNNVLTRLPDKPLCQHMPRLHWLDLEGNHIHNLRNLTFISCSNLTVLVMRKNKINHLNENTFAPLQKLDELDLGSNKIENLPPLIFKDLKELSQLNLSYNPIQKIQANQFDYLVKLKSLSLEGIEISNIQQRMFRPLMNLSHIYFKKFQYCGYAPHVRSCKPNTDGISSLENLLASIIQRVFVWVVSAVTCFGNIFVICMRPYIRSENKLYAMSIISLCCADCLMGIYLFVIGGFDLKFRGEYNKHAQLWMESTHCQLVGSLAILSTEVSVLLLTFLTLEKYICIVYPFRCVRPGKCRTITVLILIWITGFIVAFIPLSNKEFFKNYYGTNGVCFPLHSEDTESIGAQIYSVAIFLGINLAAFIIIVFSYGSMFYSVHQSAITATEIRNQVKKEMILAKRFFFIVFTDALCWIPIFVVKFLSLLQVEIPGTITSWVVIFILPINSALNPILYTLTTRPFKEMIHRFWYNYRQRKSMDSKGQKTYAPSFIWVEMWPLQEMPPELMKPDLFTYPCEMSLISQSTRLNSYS
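cAMP rise read by TR-FRET after 30 min, 37C compound exposure (up to 58 uM) in RXFP1-transfected HEK293 cells with Ro 20174 present. EC50 from Hill-equation fits, with 29 nM porcine relaxin as 100% and buffer as basal.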
TRPV1 PAM = potentiators of human vanilloid receptor 1 (TRPV1); Q8NER1; hit rate 0.02% among 320,000; AID 540277; potentiation, % at 8.33 µM; TRPV1-expressing cells, Fluo-8 calcium influx, capsaicin EC20 potentiation; in the data active = potentiation above about 80%; inconclusive = between about 30% and that limit
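Cells expressing TRPV1 were dye-loaded with Fluo-8 and read kinetically: 10 s baseline, 3 min after compound (agonist portion), then 2 min after EC20 capsaicin (allosteric enhancer portion). Calcium-bound dye fluorescence at 480/520 nm.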
RXFP1 antag = RXFP1 (human) relaxin receptor antagonism. Q9HBX9. HEK293-RXFP1, relaxin-stimulated cAMP HTRF, 30 min; hits give low values. activity change, negative = inhibition, % at 57.5 µM. hit rate 0.59% among 350,000. AID 1259400;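 active = activity change of -60% or lower, but not beyond a set lower limit; inconclusive = change between -60% and -40%, or beyond the set limit; inactive = change above -40%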
Numbers stand for hits; . = inactive; ? = inconclusive; / = no result given; [ ] = remark or other dose. Rows were chosen to be rich in hits. Some 1.1% of all compounds tested hit in one or more screens of this group.

SMILES | TRPV1 ag | gsp ag | gsp antagonist | RXFP1 ag | TRPV1 PAM | RXFP1 antag
C=CCN=C1S/C(=C/c2cccc([N+](=O)[O-])c2)C(=O)N1CC=C | . | . | . | . | . | /
O=C(CCNC(=O)c1ccc([N+](=O)[O-])cc1)NCCC1=CCCCC1 | . | .[15.4 µM] | . | . | . | .
CSc1ccccc1C(=O)N1CCc2ccc(NC(=O)c3ccccn3)cc2C1 | / | . | / | / | / | .
CCOC(=O)c1cc(-c2ccccc2)n(-c2cccc(C(=O)N(C)c3ccc(C)cc3)c2)c1C | / | / | / | . | / | -63
CCCC(CCC)(C(=O)OCC)C(=O)OCC | / | / | / | / | / | .
CCCCCCCCCCCCCCCC[n+]1cccc2ccccc21 | . | . | . | . | . | ?
CCOC(=O)c1ccc(O)c(O)c1 | / | / | / | / | / | .
CCCS(=O)(=O)N1CCCC(C(=O)Oc2ccc(OC)cc2)C1 (stereo not given) | . | .[15.4 µM] | . | . | . | .
O=C(COC(=O)Cc1c(F)cccc1Cl)Nc1ccc2[nH]c(=O)[nH]c2c1 | / | . | . | / | / | .
Cc1ccccc1OCCc1c(C)[nH]c(=S)[nH]c1=O | . | .[15.4 µM] | . | . | . | ?
Cc1nn(C(C)C)c(C)c1CN1CCC(C(=O)Nc2cccc(-c3cccc(F)c3)c2)CC1 | . | . | . | . | . | -82
CCO[C@H](Cc1ccc(OCCc2ccc(OS(C)(=O)=O)cc2)cc1)C(=O)O | / | / | / | / | / | .
O=C(N/N=C/c1ccc(O)c(Br)c1)c1cc2c(ccc3ccccc32)o1 | . | . | . | . | . | .
C=CCn1c(SCC(=O)NCC(=O)OCC)nnc1-c1cccc(OC)c1 | . | . | . | . | . | .
CC(=O)Oc1ccc(/C=N\NC(=O)c2cc3c(ccc4ccccc43)o2)cc1 | . | . | 11µM | . | . | .
CN1C(=O)C(C)(C)c2cc(S(=O)(=O)N3CCN(c4ccc(F)cc4)CC3)ccc21 | . | . | . | . | . | -60.5
COc1ccc(CCNC(=O)CCCn2nc(C)n3ccnc3c2=O)cc1OC | . | ? | . | ? | . | .
O=C(Nc1ccc(C(F)(F)F)cc1)c1ccccc1Br | ? | .[15.4 µM] | . | . | . | .
Cc1csc(NC(=O)c2cc3ccccc3o2)n1 | ? | . | . | . | . | .
CC(=O)c1ccc(N2CCN(C(=O)Nc3ccc(C)cc3)CC2)cc1 | 94 | . | . | . | . | .
N#Cc1cc(C(=O)c2cc(F)ccc2O)cn(-c2nccs2)c1=O | ? | .[15.4 µM] | ? | . | . | .
COc1ccc(N2CCN(C(=O)c3ccc(CS(=O)Cc4ccc(Cl)cc4)o3)CC2)cc1 (stereo not given) | . | . | . | . | ? | .
Cc1ccc(NC(=O)c2ccc(S(=O)(=O)N3CCCC3)cc2)nc1 | 86 | .[15.4 µM] | . | . | . | .
Cc1nn(-c2ccccc2)c(N2CCCC2)c1/C=N/NC(=O)c1ccccc1O | . | . | ? | . | . | .
CCC(C(=O)NCCCc1ccccc1)n1nc(C)c2c(C)n(-c3ccccc3)nc2c1=O (stereo not given) | . | . | . | . | . | -62
SMILES | TRPV1 ag | gsp ag | gsp antagonist | RXFP1 ag | TRPV1 PAM | RXFP1 antag
O=C(Cc1cccc(NC(=O)C2CCN(C(=O)C3CC3)CC2)c1)Nc1cccc(C(=O)N2CCCCC2)c1 | / | / | . | / | / | /
CCOC(=O)CSc1nnc2n(-c3ccccc3)c(=O)c3c4c(sc3n12)CC(C(C)(C)C)CC4 (stereo not given) | / | / | / | . | / | -69
O=C(CCNC(=O)c1ccccc1Cl)Nc1nc2ccccc2[nH]1 | / | .[15.4 µM] | . | / | / | .
NC(=S)N/N=C/c1ccc(-n2nncc2-c2ccc(Cl)cc2)cc1 | . | . | . | . | . | -73
CC(C(=O)N1CCN(c2ccc(Cl)cc2)CC1)c1ncc(C(F)(F)F)cc1Cl (stereo not given) | . | . | 35µM | . | . | .
CNC(=O)c1c(NC(=O)c2ccco2)sc(C)c1C | . | .[15.4 µM] | . | . | . | -88
CCCC1=Nc2cc(C(=O)NCCN3CCOCC3)ccc2Sc2ccccc21 | ? | . | . | . | . | -100
Cc1ccc(-c2ccc(CCC(=O)O)n2-c2ccc(C(=O)O)cc2)cc1 | . | . | . | . | . | .
CCc1cc(C(=O)OC)c(NC(=O)CN2CCN(C(=O)C3CCCO3)CC2)s1 (stereo not given) | . | . | . | . | . | .
CC1(c2nnc(Cc3ccccc3)o2)CC(c2ccc([N+](=O)[O-])cc2)=NO1 (stereo not given) | . | / | . | . | . | /
COC(=O)c1c(C(=O)OC)c(-c2ccccc2)n2c1CS(=O)C2 (stereo not given) | . | . | . | . | 92 | .
O=c1cc(N2CCCCC2)c(-c2ccccc2)nn1Cc1ccccc1 | 81 | .[15.4 µM] | ? | . | . | -120
O=C(Nc1ccc(C(O)(C(F)(F)F)C(F)(F)F)cc1)c1ccc(Cl)c([N+](=O)[O-])c1 | . | . | 35µM | . | . | -89
O=C(Nc1cccnc1)c1ccc(N2CCCC2)c([N+](=O)[O-])c1 | 84 | .[15.4 µM] | . | . | . | .
CC(=O)Oc1ccc(-c2ccc(C(=O)OCC(=O)N(C)CC(=O)Nc3ccccc3Cl)cc2)cc1 | . | .[15.4 µM] | . | . | . | .
Cc1cc(C(=O)NCCC2=CCCCC2)ccc1[N+](=O)[O-] | 83 | .[15.4 µM] | . | . | . | .
CS(=O)(=O)Nc1ccc(C2=NN(C(=O)C3CCCCC3)C(c3cccs3)C2)cc1 (stereo not given) | . | .[15.4 µM] | 25µM | . | . | .
COC(=O)c1ccc2c(c1)N(Cc1ccc(F)cc1)C(=O)c1ccccc1S2 | / | / | / | . | / | /
COC(=O)CN1C(c2ccccc2O)Nc2ccc(Br)cc2C1c1ccccc1 (stereo not given) | ? | . | . | . | . | .
CC(C)CCC(CCNCc1ccccn1)c1ccc(Cl)cc1 (stereo not given) | . | . | . | . | . | -69
Cc1cc2c(NC(=O)Nc3ccc(C(F)(F)F)cc3)cccc2nn1 | 81.9 | .[15.4 µM] | . | . | . | .
C/C(=N\NC(=O)c1c(C)nc2ccccn12)c1ccc(C(C)(C)C)cc1 | . | ? | . | . | . | .
Cc1cc(/C=C2\NC(=S)N(C)C2=O)ccc1N1CCCC1 | 89 | . | . | . | . | .
CCOc1cc2c(cc1/C=C(/C#N)c1ccc(C(=O)O)cc1)OCO2 | . | . | 35µM | . | ? | .
Cc1ccc(N(CC(=O)NCCc2ccc(F)cc2)S(=O)(=O)c2ccc(Cl)c([N+](=O)[O-])c2)c(C)c1 | . | . | 25.1µM | . | . | .
COc1ccccc1NS(=O)(=O)c1cccc(NC(=O)Nc2ccc(Cl)cc2)c1 | . | . | 28.2µM | . | . | .
CCOc1cccc(NC(=O)C2CC(=O)N(C)C(=Nc3cccc(OC)c3)S2)c1 (stereo not given) | / | / | / | . | / | /
O=C1Nc2ccccc2/C1=C\C(=O)c1ccccc1 | . | ? | . | . | . | ?
Cn1c(=S)[nH]c2c(c1=O)C(C)(C)Cc1ccccc1-2 | . | .[15.4 µM] | . | 16µM | . | .
